Source: PubChem BioAssay
Active and inactive are the calls of the source. The rule behind the calls is not given here.

assay: inhibition of Brca1/Bard1 split-luciferase complementation, confirmation, counter-screen for Mdm2/MdmX interaction inhibitor project, luminescence, single concentration (AID 504668); details: Brca1/Bard1 bimolecular luciferase complementation counterscreen, at 8 µM, stronger effect = higher value

SMILES	inhibition
CC1=NN(c2ccccc2)C(=O)/C1=C\C=C\c1ccccc1	28.9% (active)
Cc1ccc(C(c2cc(Cl)c3cccnc3c2O)N2CCN(C)CC2)cc1 (stereo unspecified)	32.5% (active)
CCc1cc(C(=O)N2CCc3c([nH]c4ccccc34)C2c2ccc(OC)cc2F)no1 (stereo unspecified)	34.5% (active)
CC(Oc1ccc(F)cc1)C(=O)Nc1nc(-c2ccccn2)cs1 (stereo unspecified)	35.6% (active)
CCOC(=O)C1=C(c2ccccc2)NC(=O)NC1c1ccc(O)c(Cl)c1 (stereo unspecified)	30.5% (active)
CC(C)Cn1c(=O)c(C(=O)Nc2ccccc2S(N)(=O)=O)c(O)c2ccccc21	26.4% (active)
O=C(Nc1nc(-c2ccccn2)cs1)c1ccc(F)c(S(=O)(=O)N2CCOCC2)c1	25.6% (active)
COc1ccc(C(NC(C)=O)c2cc(Cl)c3cccnc3c2O)cc1 (stereo unspecified)	29.3% (active)
Cc1ccc(-n2ncc3c(SCc4ccccn4)ncnc32)c(C)c1	27.6% (active)
Cc1cc(C(=O)CCl)c(C)n1CCc1ccc(F)cc1	34.4% (active)
COc1ccc(C2Oc3ccccc3C3=C2C(c2cccs2)n2ncnc2N3)cc1 (stereo unspecified)	29.5% (active)
CC(Oc1cccc(Br)c1)C(=O)NNC(=O)c1ccccn1 (stereo unspecified)	35.8% (active)
CC(Oc1ccc(Br)cc1)C(=O)Nc1nc(-c2ccccn2)cs1 (stereo unspecified)	35.4% (active)
CCCOCc1ccc(O)c2ncccc12	27.6% (active)
COC(=O)[C@@]1(Cc2ccccc2)[C@H]2C(=O)N(Cc3ccccc3)C(=O)[C@H]2[C@H]2CN=C(SCc3ccccc3)N21	34.6% (active)
O=C(CCCN1C(=O)/C(=C\c2cccs2)SC1=S)Nc1cccnc1	25.5% (active)
